In PubChem BioAssay AID1159580 (chemical genetic matrix, 2015):
Several values for one entry are separate records, joined by “and”; a condition that tells them apart may be missing. Equal values may be shown once. Among all 5,500 compounds or so, about 2,000 (36%) were called active. Not shown: some 18% with an inconclusive outcome. Cut-off read from the data, not from the text of the source: active = normalized growth mostly below about 0.91 (no sharp cut-off); inconclusive = no clear call, values can overlap the other calls; inactive = mostly above about 0.92. This is one part of the list.

Experiment: chemical genetic growth profiling, strain panel (AID 1159580);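 note: tested at 20 µM; growth read once vehicle control cultures reached saturation at 30 °C; 1 = growth at the plate median or of vehicle wells; lower values mean less growth of the strain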
Details: S. cerevisiae deletion strains, growth OD

Measured: normalized growth

CCC1(C)CC(=O)NC1=O (stereo not given)
inactive: locus YAL013W, strain DEP1, stronger effect = lower value 1.01 and 1.05 | locus YAL021C, strain ccr4, stronger effect = lower value 0.987 | locus YAL026C, strain drs2, stronger effect = lower value 0.986 | locus YAL030W, strain snc1, stronger effect = lower value 0.954 | locus YAL040C, strain CLN3, stronger effect = lower value 0.994 | locus YBL061C, strain skt5, stronger effect = lower value 0.993 | locus YBR009C, strain hhf1, stronger effect = lower value 0.97 | locus YBR021W, strain FUR4, stronger effect = lower value 1.01 | locus YBR023C, strain chs3, stronger effect = lower value 0.958 | locus YBR171W, strain sec66, stronger effect = lower value 0.983 | locus YBR229C, strain ROT2, stronger effect = lower value 1.01 | locus YBR231C, strain swc5, stronger effect = lower value 0.991 | locus YBR279W, strain paf1, stronger effect = lower value 0.973 | locus YCL011C, strain gbp2, stronger effect = lower value 0.992 | locus YCL016C, strain dcc1, stronger effect = lower value 0.986 | locus YCL029C, strain bik1, stronger effect = lower value 1.02 | locus YCL061C, strain MRC1 (second series), stronger effect = lower value 1.01 | locus YCL069W, strain vba3, stronger effect = lower value 0.977 | locus YCR088W, strain abp1, stronger effect = lower value 0.974 | locus YDL005C, strain med2, stronger effect = lower value 0.974 | locus YDL035C, strain GPR1, stronger effect = lower value 0.999 | locus YDL040C, strain nat1, stronger effect = lower value 0.995 | locus YDL074C, strain BRE1, stronger effect = lower value 0.977 | locus YDL101C, strain DUN1, stronger effect = lower value 1.01 | locus YDL134C, strain PPH21, stronger effect = lower value 1.02 | locus YDL185W, strain tfp1, stronger effect = lower value 1.02 | locus YDL192W, strain arf1, stronger effect = lower value 1.02 | locus YDR001C, strain nth1, stronger effect = lower value 0.964 | locus YDR069C, strain doa4, stronger effect = lower value 0.991 | locus YDR101C, strain arx1, stronger effect = lower value 1.04 | locus YDR137W, strain rgp1, stronger effect = lower value 0.979 | locus YDR150W, strain NUM1, stronger effect = lower value 1.01 | locus YDR159W, strain sac3, stronger effect = lower value 0.986 | locus YDR162C, strain NBP2, stronger effect = lower value 1.02 | locus YDR195W, strain ref2 0.953 | locus YDR297W, strain sur2, stronger effect = lower value 0.981 | locus YDR318W, strain mcm21, stronger effect = lower value 1.01 | locus YDR334W, strain swr1, stronger effect = lower value 0.952 | locus YDR335W, strain msn5, stronger effect = lower value 0.969 | locus YDR363W, strain ESC2, stronger effect = lower value 1.02 | locus YDR388W, stronger effect = lower value 1.02 | locus YDR392W, strain spt3, stronger effect = lower value 0.962 | locus YDR502C, strain sam2, stronger effect = lower value 1.01 | locus YEL003W, strain gim4, stronger effect = lower value 0.978 | locus YEL037C, strain rad23, stronger effect = lower value 0.975 | locus YEL061C, strain CIN8 (second series), stronger effect = lower value 0.982 | locus YEL061C, strain CIN8, stronger effect = lower value 1.01 | locus YER002W, strain NOP16, stronger effect = lower value 1.01 | locus YER015W, strain faa2, stronger effect = lower value 0.96 | locus YER016W, strain bim1, stronger effect = lower value 0.981 | locus YER110C, stronger effect = lower value 1.02 | locus YER111C, strain swi4, stronger effect = lower value 0.983 | locus YER155C, strain BEM2 (second series), stronger effect = lower value 0.973 | locus YER155C, strain BEM2, stronger effect = lower value 0.999 | locus YER167W, strain BCK2, stronger effect = lower value 1.01 | locus YFR010W, strain ubp6, stronger effect = lower value 0.974 | locus YGL078C, strain dbp3, stronger effect = lower value 1.01 | locus YGL086W, strain mad1, stronger effect = lower value 1.01 | locus YGL167C, strain pmr1, stronger effect = lower value 0.982 | locus YGL173C, strain kem1, stronger effect = lower value 0.98 | locus YGL227W, strain vid30, stronger effect = lower value 0.985 | locus YGL240W, strain doc1, stronger effect = lower value 0.971 | locus YGL248W, strain PDE1, stronger effect = lower value 1 | locus YGL253W, strain hxk2, stronger effect = lower value 0.981 | locus YGR078C, strain PAC10, stronger effect = lower value 1 and 0.997 | locus YGR135W, strain pre9, stronger effect = lower value 1.02 | locus YGR229C, strain SMI1, stronger effect = lower value 1.01 and 1.03 | locus YGR252W, strain gcn5, stronger effect = lower value 0.98 | locus YHR013C, strain ard1, stronger effect = lower value 0.94 | locus YHR027C, strain rpn1, stronger effect = lower value 0.978 | locus YHR030C, strain SLT2, stronger effect = lower value 1.01 and 0.972 | locus YHR079C, strain IRE1 (second series), stronger effect = lower value 1.02 | locus YHR079C, strain IRE1, stronger effect = lower value 0.978 | locus YHR094C, strain hxt1, stronger effect = lower value 1.02 | locus YHR129C, strain ARP1, stronger effect = lower value 1 | locus YHR142W, strain chs7, stronger effect = lower value 0.967 | locus YHR200W, strain rpn10, stronger effect = lower value 1.02 | locus YIL066C, strain RNR3, stronger effect = lower value 1.01 | locus YIL073C, strain SPO22, stronger effect = lower value 1.06 | locus YIL125W, strain kgd1, stronger effect = lower value 1.01 | locus YIR030C, strain dcg1, stronger effect = lower value 1.02 | locus YJL092W, strain hpr5, stronger effect = lower value 0.974 | locus YJL095W, strain BCK1 (second series), stronger effect = lower value 0.982 | locus YJL095W, strain BCK1, stronger effect = lower value 0.989 and 0.973 | locus YJL115W, strain asf1, stronger effect = lower value 0.959 | locus YJL129C, strain trk1, stronger effect = lower value 0.943 | locus YJL134W, strain LCB3, stronger effect = lower value 1.01 | locus YJL154C, strain vps35, stronger effect = lower value 0.971 | locus YJL164C, strain tpk1, stronger effect = lower value 0.974 | locus YJL166W, strain qcr8, stronger effect = lower value 0.974 | locus YJL168C, strain set2, stronger effect = lower value 1.01 | locus YJL187C, strain SWE1 (second series), stronger effect = lower value 1.01 | locus YJL187C, strain SWE1, stronger effect = lower value 0.98 | locus YJR043C, strain POL32, stronger effect = lower value 1.02 | locus YJR066W, strain TOR1, stronger effect = lower value 0.95
